# Reference: PubChem BioAssay
# Biological target: Calmodulin-1 (Homo sapiens) (UniProt P0DP23)
# Assay: small molecules binding calmodulin-1 with EGTA – biochemical, small-molecule microarray, Cy5-labelled CALM1, profiling panel (AID 1111);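 note: labelled calmodulin applied in Tris saline Tween buffer holding calcium plus EGTA and DTT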
# Settings: Cy5-CALM1 binding fluorescence, higher = more signal
row,SMILES,composite z-score
1,C=C[C@@H](O)[C@H]1CC(c2ccccc2)=NO1,-0.358
2,C=CC[C@]1(C(=O)N(C)C)N=C(c2ccc(OCCCO)cc2)O[C@H]1c1ccccc1,1.57
3,O=C(Nc1cc(Br)ccc1C(=O)NCc1cccc(O)c1)c1ccccc1,1.48
4,CC(C)N1C(=O)c2ccccc2[C@](C)(C(=O)O)[C@@H]1c1ccc(CO)cc1,-0.198
5,COCC(=C=CC[C@@H](O)c1ccccc1OCCO)C[C@@H](O)COCc1ccccc1,1.16
6,C=C(C)[C@@H]1CC=C(C(O)C2C=CC3C(=O)N(C4CCCCC4)C(=O)C3N2Nc2ccc(OC)cc2)CC1 (stereo partly drawn),1.5

# Biological target: Calmodulin-1 (Homo sapiens) (UniProt P0DP23)
# Assay: small molecules binding Ca-loaded calmodulin-1 – biochemical, small-molecule microarray, Cy5-labelled CALM1, plus calcium, artefact control for SMM control-protein annotation, profiling panel (AID 1112);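 note: score merges spot fluorescence with signal to noise from triplicate slides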
# Settings: Cy5-CALM1 binding fluorescence, higher = more signal
row,SMILES,composite z-score
1,O=C1O[C@H](c2ccccc2)[C@H](c2ccccc2)N2[C@H]1[C@@H](C(=O)NC[C@H](O)c1ccccc1)[C@]1(C(=O)Nc3ccccc31)[C@H]2c1ccccc1OCCO,0.376
2,[N-]=[N+]=NCc1ccccc1[C@H]1OC(c2ccc(OCCCO)cc2)=N[C@@]1(Cc1ccccc1N=[N+]=[N-])C(=O)N1CCCCC1,0.289
3,O=[N+]([O-])c1ccc(C[n+]2ccc(-c3ccc(CO)cc3)cc2)o1,0.451
4,O=C1OCC=C[C@H]2OC34C=CCN(CCN5CCOCC5)C(=O)[C@H]3N(CCCCCO)C(=O)[C@@H]4[C@@H]12 (stereo partly drawn),-0.953
5,Cc1ccccc1C(O)C1C=CC2C(=O)N(C)C(=O)C2N1Nc1ccc([N+](=O)[O-])cc1[N+](=O)[O-] (stereo not drawn),1.08
6,O=C1NC(=O)C2C1C=CC(C(O)CCc1ccccc1)N2Nc1ccccn1 (stereo not drawn),0.569
7,O=C(O)[C@@]1(Cc2ccccc2)COC(c2ccc(OCCCO)cc2)=N1,0.0951
